Screening data deposited in PubChem by University of Kansas High Throughput Screening Laboratory.
mHTT CaM bind: inhibitors of human mutant huntingtin-calmodulin interaction; inhibition, % at 15 µM; AlphaScreen His-mHTT/GST-CaM binding, luminescence; 190,000 tested, 3.6% active
Pf apPOL block: Pf-apPOL DNA polymerase inhibition; AID 1794808; inhibition, % at 10 µM; Recombinant Pf-apPOL, molecular beacon fluorescence, 1.5 h; 210,000 tested, 0.25% active
Numbers stand for hits; . = inactive; / = not tested or not shown. In the library only some 3.5% were active in any assay of this set; here they are far more common. Cut-off read from the data, not from the text of the source: active = inhibition above about 50%; inactive = the rest.

SMILES	mHTT CaM bind	Pf apPOL block
O=C1Cc2ccccc2C1=C1Cc2ccccc2C1	/	.
O=C(C1CCN(Cc2nc3ccccc3[nH]2)CC1)N1CCN(c2ccc(F)cc2)CC1	.	.
O=C(CC(c1ccccc1)c1ccccc1)NCCn1nc(-c2ccc(F)cc2)ccc1=O	95	.
CCN(CCCNC(=O)Cc1cn(C)c2ccccc12)c1ccccc1	53.0	.
Cc1cccc(Nc2nccc(C3CCCN(C(=O)C4CCCO4)C3)n2)c1 (stereo unspecified)	74	.
Cc1ccc(CN2C(=O)C(=O)c3cc(S(=O)(=O)N4CCOCC4)ccc32)cc1	89.0	.
COc1ccc(C(=O)N2CCc3c(nc4cc(-c5ccccc5Cl)[nH]n4c3=O)C2)cn1	52.6	.
CC(=O)N1CCc2cn(CC(C)C)c3cccc(c23)C1	.	.
CCOc1ccc(NC(=O)N2CCC(c3nc4cccnc4n3C)C2)cc1 (stereo unspecified)	.	.
Cc1n[nH]c(C)c1Sc1ccccc1N=Cc1cc(Br)ccc1O	58	.
CCN(C)c1ccc(/C=C2/C(=O)N(c3ccc(Cl)c(Cl)c3)N=C2C)cc1	61.0	.
O=C(Nc1cccc(N2CC(C(=O)Nc3cccc(C(F)(F)F)c3)CC2=O)c1)C1CCC1 (stereo unspecified)	.	.
N#Cc1c(N=Cc2cccnc2)sc2c1CCCC2	55	.
CCOCCCNC(=O)c1nc(-c2cccc(F)c2)n2c1CCCCC2	.	.
COc1cccc(C=C2Oc3cc(O)cc(C)c3C2=O)c1	.	.
CCCOc1nc2cc(C)c(C)cc2[nH]c1=O	.	.
Cc1ccc(NC(=O)Cc2nc(-c3cccnc3)n[nH]2)c(C)c1	.	.
Cc1ccc(C2CC(c3ccccc3C)n3ncnc3N2)cc1C (stereo unspecified)	.	.
CCOc1ccc(N(CC(=O)Nc2ccccc2OCC)S(C)(=O)=O)cc1	.	.
O=C(Nc1ccccc1Cl)c1cnc(-c2ccccc2)nc1-c1ccncc1	.	.
CCCC(=O)N1CCC(CCOc2ccc(F)cc2)CC1	.	.
CCc1ccc(CNC(=O)c2ccc3[nH]c4c(c3c2)CN(C(C)=O)CC4)cc1	.	.
CCCNC(=O)c1cc(C)nc2ccc(Cl)cc12	.	.
O=C(NC(c1cccs1)c1cc([N+](=O)[O-])c2cccnc2c1O)C1CCCCC1 (stereo unspecified)	.	.
CCn1c(=N)c(C(=O)NCc2ccco2)cc2c(=O)n3cccc(C)c3nc21	.	.
SMILES	mHTT CaM bind	Pf apPOL block
COc1ccc(CNc2ccccc2F)cc1OCc1ccccc1	.	.
Cc1cc([N+](=O)[O-])ccc1NCc1ccccn1	.	.
O=C(c1ccc(OCC2CCN(C(=O)c3ccncc3)CC2)cc1)N1CCCCC1	.	.
COc1ccccc1CC(=O)NCCCc1ccccc1	.	.
CCCCNC(=O)c1cccc(C2CCCN(C(=O)Nc3ccccc3)C2)c1 (stereo unspecified)	.	.
O=C(Nc1c(Cl)cccc1Cl)C1(c2ccccc2)CCOCC1	.	86
O=c1[nH]c(SCc2cccc(F)c2)nc2c1cnn2-c1ccccc1	.	.
COc1ccc(C=C2Oc3cc(OCC(=O)OCc4ccccc4)ccc3C2=O)c(OC)c1OC	.	.
Cc1ccnc(NS(=O)(=O)c2ccc(NC(=O)CSc3nc(C)cc(=O)[nH]3)cc2)n1	.	.
Cc1ccc(C2=NC(=O)/C(=C/c3sccc3C)S2)cc1	53.0	.
CCc1onc(C)c1C1CCCN1Cc1ccc(O)cc1 (stereo unspecified)	.	.
O=C(NC1CCCC1)C1CCN(c2nn3c(=O)c4c(nc3s2)CCCC4)CC1	.	.
CCCCCCNC(=O)C1CCCN(c2ncc(-c3ccc(C)cc3)cn2)C1 (stereo unspecified)	.	.
Cc1ccc(C(=O)N2CCCC(COc3ccc(C(=O)N4CCCCC4)cc3)C2)cc1 (stereo unspecified)	.	.
Cc1ccc(C(=O)N2CCCC(c3nc(CNC(=O)C(C)C)cs3)C2)cc1C (stereo unspecified)	.	.
COc1cccc(-c2ccc3nc(C(=O)NCc4ccncc4)cn3c2)c1	52	.
CC(=O)NCc1ccc(-n2cnc(C)c2C)cc1	.	.
Cc1cc2c(=O)n(CC(=O)Nc3cccc(F)c3)ccc2s1	.	.
O=C(Nc1cccc([N+](=O)[O-])c1)c1ccc2nc(N3C(=O)CCC3=O)sc2c1	.	.
O=C1C=C(c2ccc(Cl)cc2)C(=O)N1c1ccccc1Cl	62	.
CN(C)c1nc2cc(C(=O)NCC3CC3)sc2n1-c1ccccc1	.	.
Cc1cccnc1Nc1nc(-c2ccc(O)c(O)c2)cs1	62	.
O=[N+]([O-])c1ccccc1S(=O)(=O)Nc1ccc(Nc2ccccc2)cc1	90	.
Clc1nc(NCc2ccco2)nc(NC2CCCCC2)n1	.	/
COC(=O)c1ccc(C(=O)Nc2nnc(-c3cc(Cl)ccc3Cl)o2)cc1	.	.
SMILES	mHTT CaM bind	Pf apPOL block
O=C1NCCCn2nc(C3CCN(C(=O)c4cc5ccccc5[nH]4)CC3)cc21	.	.
CC(C)c1ccc(S(=O)(=O)N=C2C=CC(=O)c3ccccc32)cc1	67.0	.
Nc1ccc(N)c2c1C(=O)c1c(N)ccc(N)c1C2=O	92	.
COc1cc(OC)cc(C2=Cc3ccccc3C(CC(C)=O)N2c2ccc(-c3cncnc3)cc2)c1 (stereo unspecified)	50	.
CC(C)N(Cc1ccccc1)c1ncnc(N)c1[N+](=O)[O-]	.	.
CC1CCc2nc(NC(=O)c3ccc4ncsc4c3)sc2C1 (stereo unspecified)	.	.
N=C1S/C(=C\c2ccc(-c3cccc(F)c3)o2)C(=O)N1c1nccs1	62	.
CCCNC(=O)C1CCN(c2nc3ccc(-c4cccs4)nc3s2)CC1	.	.
CCOC(=O)Oc1ccc2c(=O)c(-c3ccccc3Cl)coc2c1	.	.
